# dFosB activator = mouse delta FosB homodimer activation; P13346; purified delta FosB, TAMRA-CDK5 oligo fluorescence polarization; percent of positive-control signal above neutral wells; activation, % at 25 µM; 340,000 compounds, 0.99% hits; AID 493131;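 active = mean activation above about 17%, with every replicate also reaching it, limit read from the data, passing the limit was not always enough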
# Target sequence (P13346 whole entry, looked up): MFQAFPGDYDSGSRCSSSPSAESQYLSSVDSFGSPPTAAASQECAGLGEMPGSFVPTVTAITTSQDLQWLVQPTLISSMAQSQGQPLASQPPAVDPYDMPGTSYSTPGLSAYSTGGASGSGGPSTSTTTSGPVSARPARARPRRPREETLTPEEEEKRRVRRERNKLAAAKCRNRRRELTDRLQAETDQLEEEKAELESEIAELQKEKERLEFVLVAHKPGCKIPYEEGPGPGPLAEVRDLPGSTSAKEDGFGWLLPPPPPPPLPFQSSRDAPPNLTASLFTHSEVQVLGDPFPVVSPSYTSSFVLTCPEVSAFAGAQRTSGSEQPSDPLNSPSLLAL
# Neddylation inh = cullin neddylation inhibition; P61081+Q13564; TR-FRET cullin neddylation, biochemical; inhibition, % at 25 µM; 360,000 compounds, 0.58% hits; AID 651699; in the data active = inhibition above about 36%
# Vif inh = HIV Vif inhibition; HEK293T cells, Vif self-association by quenched fluorescence, imaging, 24 h; inhibition, % at 7.49 µM; 340,000 compounds, 0.35% hits; AID 602346; in the data active = inhibition above about 50%, passing the limit was not always enough
# INS-1E GSIS act = GLuc luminescence reporter in INS-1E cells, primary screen for activators of glucose-dependent secretion of insulin | INS-1E GLuc reporter insulin secretion, 2-3 h | activation, % at 16.6 µM | 370,000 compounds, 0.61% hits;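 active = lowest replicate activation of at least 40%, so every replicate reaches that level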;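 note: 0% = median of neutral control wells and 100% = median of IBMX positive control wells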
# Bfl-1 A1 inh = inhibitors of the anti-apoptotic protein A1, read as caspase activation; MEF A1-2A-BIM cells, Caspase-Glo 3/7 luminescence, 3 h; percent of clofoctol response, vehicle zero; caspase activation, % (no concentration beside the values); 330,000 compounds, 0.066% hits; AID 2462;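 active = over half of replicate activation scores above 10%, or exactly half above 10 with the replicate mean above 10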
# An asterisk follows results filed as active; u = inconclusive; x = no result given. In the library only some 1.9% were active in any assay of this set; here they are far more common.
SMILES,dFosB activator,Neddylation inh,Vif inh,INS-1E GSIS act,Bfl-1 A1 inh
CCOc1ccccc1C(=O)OCC(=O)NCc1ccc2c(c1)OCO2,6,-5,-4,47*,-1
Cc1ccc(NC(=O)c2cccs2)cc1NC(=O)c1ccccc1Cl,u,38,3,167*,0
O=C(c1ccncc1)N1C[C@@H]2N[C@H](C1)C2c1ccc(/C=C/c2ccccc2)cc1 (stereo partly specified),x,x,x,3,x
CCC(=O)Nc1ccc2c(c1)C(=O)N(C)C[C@@H](OC)[C@H](C)CN(Cc1cccc(F)c1)[C@H](C)CO2,x,x,x,0,x
Cc1nc(N2CCN(C(=O)c3ccc(Cl)cc3)CC2)c(C#N)c2c1COC(C)(C)C2,-14,41*,-6,x,0
CCCCn1c(=O)[nH]c(=O)c2c1nc(-c1ccc(OC)c(Br)c1)n2CC(C)C,-18,-41,3,-13,0
COC(=O)C[C@H]1C[C@@H]2c3cc(NS(=O)(=O)c4ccc(F)cc4)ccc3O[C@@H]2[C@H](CO)O1,x,x,x,0,x
COc1ccc(C(C)=O)cc1COC(=O)CCC(=O)c1cccs1,-5,-2,1,44*,1
COc1ccc(CCNC(=O)COC(=O)c2ccc(C)s2)cc1OC,-7,-3,-3,42*,1
CN(C)CCCNc1c2c(nc3ccccc13)CCC2,20*,5,-2,11,-1
Oc1ccc(Cl)cc1Nc1nc(NCC2CCCO2)c2ccccc2n1 (stereo unspecified),44*,-5,-9,-3,0
COc1ccc(CCn2c(=N)c(C(=O)NCCN3CCOCC3)cc3c(=O)n4ccccc4nc32)cc1OC,-1,-9,7,-2,-1
CN(C(=O)COC(=O)c1cccc(Cl)c1)C1CCS(=O)(=O)C1 (stereo unspecified),-2,6,34,9,1
CN(C)CCc1cc2c(c3c1ccc1ccccc13)OCO2,47*,9,-1,x,0
COc1cc(OC)cc(-c2sc3ccc(OC)cc3c2-c2ccc(OCCN3CCOCC3)cc2)c1,0,-30,61*,x,x
O=C1c2cccc3c(N4CCCCC4)ccc(c23)C(=O)N1c1cccc(O)c1,-2,-32,185*,6,1
CC(C)CC(NC(=O)c1ccc(Cl)cc1)C(=O)OCC(=O)c1ccc2c(c1)NC(=O)CO2 (stereo unspecified),3,-1,11,461*,15*
Cc1ccc2nc(-c3ccc(NC(=O)CCN4C(=O)c5ccccc5C4=O)cc3)sc2c1,-3,x,-3,x,-4
Nc1nc(N)c(C=Nc2ccc(Br)cc2)c(Nc2ccc(Br)cc2)n1,108*,0,-5,40,1
Oc1ccccc1CNc1cnc2ccccc2c1,-4,50*,-1,-63,-3
CC(=O)N1[C@@H]2Cn3c(ccc(C4=CCCC4)c3=O)[C@H]1[C@@H](C(=O)NC1CCCCC1)[C@@H]2CO,x,x,x,13,x
COC(=O)C1=C(C)NC2=C(C(=O)CCC2)C1c1ccc(-c2ccsc2C(=O)OC)o1 (stereo unspecified),7,38*,2,12,0
COCCN(CC(=O)NC1CCCCC1)C(=O)/C=C/C(=O)c1ccc(OC)cc1O,-3,5,-16,49*,x
CC(C)NC(=O)C1(C)CN(S(C)(=O)=O)CC(=O)N1CCCN1CCOCC1 (stereo unspecified),x,10,x,44*,x
CCCCOc1ccc(C(=O)N2CCN(c3ccc(N4CCOCC4)nn3)CC2)cc1,-16,63*,1,-4,0
SMILES,dFosB activator,Neddylation inh,Vif inh,INS-1E GSIS act,Bfl-1 A1 inh
N#C/C(=C\c1cn(CCOc2ccccc2)c2ccccc12)C(=O)NCc1cccs1,7,x,-3,99*,0
CCCCN(C=O)c1c(CC)nc2c(OCCC)cccn12,x,8,-3,-8,x
CCOc1ccccc1-c1cc(C(=O)N/N=C/c2ccc(O)c(OC)c2)c2ccccc2n1,25*,1,12,4,1
C[C@@H](NC(=O)C[C@H]1C[C@@H]2c3cc(NC(=O)CN(C)C)ccc3O[C@@H]2[C@H](CO)O1)c1ccccc1,x,x,x,4,x
Cc1ccc(-c2[nH]nc3c2C(c2cccnc2)C(C#N)=C(N)O3)cc1 (stereo unspecified),-13,-5,7,78*,0
COc1cc(Nc2c3ccccc3nc3ccccc23)cc(OC)c1OC,44*,26,-13,-15,u
CC(C)(C)OC(=O)NCCc1nnc(S(=O)(=O)Cc2ccc(Cl)cc2Cl)o1,-2,-1,-1,x,5.9*
Cc1ccc(-c2cnc3cccnn23)cc1F,x,x,-4,46*,x
CCN1CCN=C1Nc1ccccc1,-3,-22,10,x,2
CCOC(=O)Cc1csc(NC(=O)c2ccc(OC)c(OC)c2)n1,-27,6,x,55*,x
O=C(Nc1ccc2ccccc2c1)c1cccc2ccccc12,2,36,6,71*,x
CCN(C(=O)COc1ccc(C)cc1OC)c1cccc2ccccc12,5,-4,57*,-13,0
O=C(CSc1nnc(NC(=O)c2ccco2)s1)Nc1ccccc1F,-1,13,23,17,1
COc1ccc2cc3cc(C(=O)NCCCN4CCOCC4)oc3nc2c1,-26,x,1,x,1
CCOC(=O)c1nn(-c2ccc(C)cc2)c(=O)cc1OCC(=O)Nc1cc(C)ccc1OC,0,3,7,0,-1
CCOc1ccc(-n2c(SCC(=O)Nc3ccc(CC)cc3)nc3n[nH]c(C)c3c2=N)cc1,u,35,u,-2,0
O=C(O)CSc1nnc(NC(=O)CN2CCOCC2)s1,0,4,13,96*,0
COc1ccccc1Nc1nnc(SCC(=O)NC(=O)Nc2ccc3c(c2)OCCO3)s1,u,1,7,81*,-1
CC(=O)Oc1cccc(N2C(=O)c3cccc4c([N+](=O)[O-])ccc(c34)C2=O)c1,-4,1,118*,x,2
O=C(Nc1ccncc1)c1cccc2ccccc12,-3,-4,6,-2,0
Cc1cc(NC(=O)CSc2nc3c([nH]c4ccccc43)c(=O)n2-c2cccc(C(F)(F)F)c2)no1,-2,-5,51*,x,x
O=S(=O)(NCc1ccc2c(c1)OCO2)c1ccc(F)cc1,6,-1,-7,8,0
Cc1ccccc1CN1C(=O)CN(S(C)(=O)=O)CC1(C)C(=O)NCc1ccccc1 (stereo unspecified),x,-2,x,6,x
Cc1ccc(S(=O)(=O)N(C)C[C@@H]2Oc3c(NC(=O)c4cnccn4)cccc3C(=O)N([C@H](C)CO)C[C@@H]2C)cc1,x,x,x,17,x
CCC(=O)N1CC(=O)N2[C@H](CO)[C@@H](c3ccc(C#Cc4cccnc4)cc3)[C@H]2C1,x,x,x,7,x
C=C[C@@]1(C)CC(=O)[C@]2(O)[C@@]3(C)[C@@H](O)CCC(C)(C)[C@@H]3[C@H](OC(C)=O)[C@H](O)[C@@]2(C)O1,-8,0,82*,85*,-2
COc1cc(C(=O)NC(C)c2ccc(-n3ccnc3)cc2)cc(OC)c1C (stereo unspecified),-13,8,5,-2,0
C[C@@H]1CN(C)C(=O)Cc2cc(NS(C)(=O)=O)ccc2O[C@@H]1CN(C)C,x,x,x,2,x
C[C@@H]1CN([C@@H](C)CO)C(=O)c2cc(C3=CCCCC3)cnc2O[C@H]1CN(C)Cc1ccncc1,x,x,x,2,x
CCOC(=O)c1cnn(-c2ccccc2)c1NC(=O)c1ccccc1C,-6,-2,54*,x,0

# Screening data deposited in PubChem by several laboratories.
